Records with an inconclusive call do not appear. Unmarked numbers belong to inactive results. Calls of active or inactive are those of the source. Unless noted, the call rests on the fitted dose curve; in most records, active means well fitted curve in the direction sought with a large enough effect; inconclusive means small, poorly fitted or top-dose-only effect, or another doubt; inactive means no such curve, though single readings can be large; an effect the other way counts as inactive or inconclusive.

The nature of test [1]: qHTS for Inhibitors of the Functional Ribonucleoprotein Complex (vRNP) of Lassa (LASV) Arenavirus: LASV Primary Screen - GLuc reporter signal (AID 1347082; calls by dose curve; tested in HEK293 reporter line; further: series mostly up to about 57 µM; nearly all actives have a fitted effect of over 60% in size). (qHTS replaces the single test concentration by a dilution series.)
Test [2] is described as follows: qHTS for Inhibitors of the Functional Ribonucleoprotein Complex (vRNP) of Lassa (LASV) Arenavirus: Viability assay - alamar blue signal for LASV Primary Screen (AID 1347083; calls by dose curve; tested in HEK293 reporter line; further: series mostly up to about 57 µM; nearly all actives have a fitted effect of over 80% in size).
The nature of test [3]: qHTS for Inhibitors of the Functional Ribonucleoprotein Complex (vRNP) of Lymphocytic Choriomeningitis Arenaviruses (LCMV): Viability assay - alamar blue signal for LCMV Primary Screen (AID 1347085; calls by dose curve; tested in HEK293 reporter line; further: series mostly up to about 57 µM; nearly all actives have a fitted effect of over 80% in size).
In test [4] the target is Nucleoprotein (Lymphocytic choriomeningitis virus (strain Armstrong)) (UniProt P09992). Nature of the test: qHTS for Inhibitors of the Functional Ribonucleoprotein Complex (vRNP) of Lymphocytic Choriomeningitis Arenaviruses (LCMV): LCMV Primary Screen - GLuc reporter signal (AID 1347086; calls by dose curve; further: series mostly up to about 57 µM; nearly all actives have a fitted effect of over 70% in size).
Sequence of Nucleoprotein (Lymphocytic choriomeningitis virus (strain Armstrong)) (P09992 whole entry, looked up): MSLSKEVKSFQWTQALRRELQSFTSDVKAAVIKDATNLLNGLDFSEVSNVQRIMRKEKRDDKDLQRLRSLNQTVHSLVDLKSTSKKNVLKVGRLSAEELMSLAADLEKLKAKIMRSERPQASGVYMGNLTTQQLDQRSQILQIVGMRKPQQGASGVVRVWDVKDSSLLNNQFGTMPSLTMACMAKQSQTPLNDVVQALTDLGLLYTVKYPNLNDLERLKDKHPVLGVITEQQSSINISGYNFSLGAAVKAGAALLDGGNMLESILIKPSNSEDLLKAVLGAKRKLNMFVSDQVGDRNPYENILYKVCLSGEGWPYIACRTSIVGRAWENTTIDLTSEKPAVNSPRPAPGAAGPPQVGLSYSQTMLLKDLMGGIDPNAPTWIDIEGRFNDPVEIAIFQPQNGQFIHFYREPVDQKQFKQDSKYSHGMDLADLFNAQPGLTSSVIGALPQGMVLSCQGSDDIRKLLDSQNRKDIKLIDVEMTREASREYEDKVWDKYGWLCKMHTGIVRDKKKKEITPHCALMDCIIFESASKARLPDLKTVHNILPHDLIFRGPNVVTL
Test [5] can be described thus: qHTS of pediatric cancer cell lines to identify multiple opportunities for drug repurposing: Primary screen for TC32 cells (AID 1347089). Further: nearly all actives have a fitted effect of over 60% in size. In outline: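 qHTS, TC32, 48 h drug treatment, CellTiter-Glo luminescence as a proxy for metabolically active cells; primary top concentration 46 µM (MIPE 11-pt, NPC 8-pt); confirmatory 11-pt.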
Test [6] in a line: qHTS of pediatric cancer cell lines to identify multiple opportunities for drug repurposing: Primary screen for DAOY cells (AID 1347090). Further: series mostly up to about 46 µM; nearly all actives have a fitted effect of over 55% in size. In outline: (§1)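 Viability measured as metabolically active cells via CellTiter-Glo luminescence following 48 hours of compound exposure, 11-point dilutions in confirmatory testing. 500-1,000 cells/well plated 5 hours before dosing; controls were DMSO and 2.3 µM bortezomib.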

The nature of test [7]: qHTS of pediatric cancer cell lines to identify multiple opportunities for drug repurposing: Primary screen for SJ-GBM2 cells (AID 1347091). In outline: as §1
Test [8] is described as follows: qHTS of pediatric cancer cell lines to identify multiple opportunities for drug repurposing: Primary screen for A673 cells (AID 1347092). Further: nearly all actives have a fitted effect of over 45% in size. In outline: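 Luminescence from CellTiter-Glo, taken after 15 min at room temperature, served as the proxy for metabolically active cells following 48 h treatment. Both potency and efficacy were taken from curves fitted to the titration data.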

The nature of test [9]: qHTS of pediatric cancer cell lines to identify multiple opportunities for drug repurposing: Primary screen for SK-N-MC cells (AID 1347093). Further: series mostly up to about 46 µM. In outline:
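Metabolically active cells were quantified by ATP-dependent luminescence (CellTiter-Glo, 15 min at room temperature) following 48 h treatment. Cells had been plated at 500-1,000 per well and settled for 5 h beforehand.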

Test [10] in a line: qHTS of pediatric cancer cell lines to identify multiple opportunities for drug repurposing: Primary screen for BT-37 cells (AID 1347094). Further: series mostly up to about 57 µM. The procedure, abridged: (§2)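 Primary screen of approved and investigational compounds on cells in growth media at 37 degrees C, 5% CO2. MIPE set at 11-point and NPC set at 8-point dilutions; viability scored by ATP-based luminescence at 48 hours.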

Test [11] is described as follows: qHTS of pediatric cancer cell lines to identify multiple opportunities for drug repurposing: Primary screen for NB-EBc1 cells (AID 1347095). In outline:
as §2

Test [12] can be described thus: qHTS of pediatric cancer cell lines to identify multiple opportunities for drug repurposing: Primary screen for U-2 OS cells (AID 1347096). Further: nearly all actives have a fitted effect of over 50% in size. In outline:
(§3)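 Viability after 48 h compound treatment at 37C, 500-1,000 cells/well, read as ATP luminescence with CellTiter-Glo. Primary screens used 11-point (MIPE, 0.78 nM-46 µM) or 8-point (NPC, 0.59 nM-46 µM) final concentrations; follow-up screens used 11-point dilutions.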

Test [13] can be described thus: qHTS of pediatric cancer cell lines to identify multiple opportunities for drug repurposing: Primary screen for Saos-2 cells (AID 1347097). Further: nearly all actives have a fitted effect of over 40% in size. Further: potency means the concentration at half of the fitted maximal effect. The procedure, abridged:
as §2

The nature of test [14]: qHTS of pediatric cancer cell lines to identify multiple opportunities for drug repurposing: Primary screen for SK-N-SH cells (AID 1347098).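 Further: DMSO served as neutral control and bortezomib at 2.3 µM as positive control; nearly all actives have a fitted effect of over 65% in size.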 The procedure, abridged:
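Cells (500-1,000/well) rested 5 h, then received compounds for 48 h; metabolically active cells were measured by CellTiter-Glo luminescence. Final concentrations spanned up to 46 µM (MIPE, 11-point) or 0.59 nM-46 µM (NPC, 8-point) in primary screens, 11-point in follow-ups.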

Test [15] is described as follows: qHTS of pediatric cancer cell lines to identify multiple opportunities for drug repurposing: Primary screen for NB1643 cells (AID 1347099). Further: nearly all actives have a fitted effect of over 50% in size. The procedure, abridged: as §2
A short description of test [16]: qHTS of pediatric cancer cell lines to identify multiple opportunities for drug repurposing: Primary screen for LAN-5 cells (AID 1347100). The procedure, abridged: as §3

Regarding `Cc1ncc([N+](=O)[O-])n1C`, the Potency entry in test [1], in [2], in test [3] and in test [4] was “inactive” each time.
Consider `CCCCOC(=O)CCCCCCCCC(=O)OCCCC`, for which the Potency result in test [1], in test [2], in test [3] and in test [4] was “inactive” throughout.
Take `C1CN2CCC1CC2`: the Potency result in test [1], in test [2], in [3], in test [4], in test [5] and in test [6] was “inactive” in each case. Also, the Potency result in [7], in test [8], in test [9], in test [10], in [11] and in test [12] was “inactive” in each case. Further, the Potency result in test [13], in test [14], in [15] and in test [16] was “inactive” throughout.
For the compound `CC(C)(C)CC(C)(C)c1ccc(O)c(Cc2ccc(Cl)cc2Cl)c1`, the Potency result in [1], in test [2], in [3] and in test [4] was “inactive” in each case.
With `NCc1cccnc1`, the Potency result in test [1], in [2], in test [3], in test [4], in test [5] and in test [6] was “inactive” throughout. Further, the Potency result in [7], in test [8], in test [9], in [10], in test [11] and in test [12] was “inactive” each time. In addition, the Potency entry in test [13], in [14], in test [15] and in [16] was “inactive” in each case.
Regarding `CCOc1ccccc1O[C@H](c1ccccc1)[C@H]1CNCCO1`, the Potency entry in [1], in test [2], in test [3] and in test [4] was “inactive” each time.
As for `CCOC(=O)NC(O)C(Cl)(Cl)Cl` (stereo unspecified), the Potency entry in test [1], in test [2], in [3], in test [4], in test [5] and in test [6] was “inactive” in each case. Also, the Potency entry in test [7], in test [8], in test [9], in test [10], in test [11] and in test [12] was “inactive” each time. Moreover, the Potency entry in test [14], in [15] and in [16] was “inactive” throughout.
In the case of `ClCc1cccc(Cl)c1`, the Potency result in test [1], in test [2], in test [3], in test [4], in test [5] and in [6] was “inactive” in each case. In addition, the Potency entry in test [7], in [8], in test [9], in [10], in test [11] and in [12] was “inactive” each time. Besides, the Potency entry in test [13], in [14], in test [15] and in [16] was “inactive” each time.
With `CCNc1nc(Cl)nc(NCC)n1`, the Potency result in [1], in [2], in [3], in test [4], in test [5] and in test [6] was “inactive” each time. The Potency entry in test [7], in test [8], in test [9], in [10], in [11] and in test [12] was “inactive” in each case. In addition, the Potency entry in test [14], in test [15] and in [16] was “inactive” in each case.
In the case of `CC(C)[N+](C)(CCC(C(N)=O)(c1ccccc1)c1ccccc1)C(C)C`, the Potency entry in test [1], in test [2], in [3], in test [4], in test [5] and in [6] was “inactive” throughout. Further, the Potency entry in [7], in test [8], in test [9], in test [10], in test [11] and in test [12] was “inactive” throughout. In addition, the Potency result in test [13], in test [14] and in [16] was “inactive” in each case.
As to `Cc1cccc(Cc2cnc[nH]2)c1C`, the Potency result in test [1], in test [2], in test [3], in [4], in test [5] and in test [6] was “inactive” in each case. Further, the Potency result in test [7], in test [8], in [9], in test [10], in [11] and in [12] was “inactive” each time. Besides, the Potency entry in test [14], in [15] and in test [16] was “inactive” in each case. Further, in [13], the Potency was 29.9 µM (active).
In the case of `Sc1ccccc1Cl`, the Potency result in [1], in test [2], in [3], in test [4], in test [5] and in test [6] was “inactive” throughout. Also, the Potency entry in [7], in test [8], in test [9], in test [10], in test [11] and in test [12] was “inactive” throughout. Moreover, the Potency result in [13], in test [14], in test [15] and in test [16] was “inactive” each time.

Values taken from PubChem BioAssay (NCATS).
